Only some compounds are listed: those with a hit (about 2.9% of all), similar ones and a draw of the others.
BioA inh: BioA (M. tuberculosis) enzyme inhibition. purified M. tuberculosis BioA enzyme, plate reader. inhibition, % at 9.99 µM. 360,000 tested, 0.096% active; in the data active means inhibition above about 40%
FBA Mtb inh: inhibits M. tuberculosis FBA enzyme. P9WQA3. purified M. tuberculosis FBA, fluorescence read-out. inhibition, % at 1 µM. 360,000 tested, 2.3% active; in the data active means inhibition above about 27%;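 further: 0% = vehicle and 100% = reference inhibitor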
Target sequence (P9WQA3 whole entry, looked up): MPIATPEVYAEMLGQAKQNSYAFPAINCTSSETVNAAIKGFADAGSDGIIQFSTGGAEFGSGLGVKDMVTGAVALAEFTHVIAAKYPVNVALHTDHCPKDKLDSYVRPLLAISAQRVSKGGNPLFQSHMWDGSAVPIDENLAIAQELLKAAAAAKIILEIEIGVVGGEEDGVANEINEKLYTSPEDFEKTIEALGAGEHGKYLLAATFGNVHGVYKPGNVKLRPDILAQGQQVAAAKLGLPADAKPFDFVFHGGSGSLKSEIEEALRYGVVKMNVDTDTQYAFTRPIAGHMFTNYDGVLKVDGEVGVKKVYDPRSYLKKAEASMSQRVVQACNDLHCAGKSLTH
FadD28 binding: M. tuberculosis FadD28 bisubstrate binding inhibition; FadD28 bisubstrate probe binding, fluorescence polarization; inhibition, % at 12.5 µM; 360,000 tested, 0.22% active; AID 588549; in the data active means inhibition above about 8.5%, passing the limit was not always enough
Mtb hypoxia inh: reduces hypoxia-regulated biosensor signal in M. tuberculosis. M. tuberculosis hypoxia-regulated fluorescent reporter, fluorescence. fluorescence inhibition, % (no concentration beside the values). AID 1159583. 300,000 tested, 0.1% active; in the data active means fluorescence inhibition mostly above about 23%, no sharp cut-off; inactive means mostly below about 17%
GDH-TPI inh: inhibits GDH-TPI coupling enzymes, artifact for Mtb FBA screen; GDH-TPI coupled enzyme counterscreen, NADH absorbance; inhibition, % at 4.8 µM; 360,000 tested, 1.2% active; AID 588335; in the data active means inhibition above about 30%;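 further: 0% = DMSO wells and 100% = wells lacking the enzyme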
* marks the source's active call; other numbers are inactive results.

`COc1ccc(/C=N\NC(=S)SCN2C(=O)C3CCC(C)(C2=O)C3(C)C)cc1` (stereo not drawn) gave BioA inh -1, FBA Mtb inh 0, FadD28 binding -1 and GDH-TPI inh 46*.
`C[C@H]1CN([C@@H](C)CO)C(=O)c2cccc(NC(=O)c3ccc(-c4nccs4)cc3)c2O[C@H]1CN(C)S(=O)(=O)c1ccc(F)cc1` gave BioA inh 0.
For CCN(CC)CCN(C(=O)c1cc2c(ccc3ccccc32)oc1=O)c1nc2cc3c(cc2s1)OCCO3 the results were BioA inh -1, FBA Mtb inh active, FadD28 binding -2, Mtb hypoxia inh 0 and GDH-TPI inh 11.
For O=C(Nc1ccc2c(c1)OCO2)C1Cc2c(-c3cccnc3)ccnc2O1 (stereo not drawn) the results were BioA inh 2, FBA Mtb inh 0, FadD28 binding 1 and GDH-TPI inh 11.
C[C@@H]1CCCCO[C@H](CN(C)C(=O)CCCN(C)C)[C@@H](C)CN([C@@H](C)CO)C(=O)c2cc(NC(=O)Nc3ccc(F)cc3)ccc2O1 was read as BioA inh 0.
For CC(=O)Oc1ccc2ccc(=O)oc2c1 the results were BioA inh -4, FBA Mtb inh active, FadD28 binding 1 and GDH-TPI inh 9.
O=C(O)c1cc(Br)ccc1NN=C1CCCCC1 was read as FBA Mtb inh 2, FadD28 binding 12*, Mtb hypoxia inh 6 and GDH-TPI inh 18.
`Cc1cccc(N2C(=O)NC(=O)/C(=C\c3ccc(N4CCOCC4)cc3)C2=O)c1` gave FBA Mtb inh -4, FadD28 binding 0, Mtb hypoxia inh 7 and GDH-TPI inh 31*.
`Cc1cc(C(=O)NCc2ccc(S(N)(=O)=O)cc2)cs1` gave BioA inh 1, FBA Mtb inh 0, FadD28 binding -1, Mtb hypoxia inh 3 and GDH-TPI inh -10.
Nc1c(S(=O)(=O)c2cccs2)c2nc3ccccc3nc2n1CC1CCCO1 (stereo not drawn) was read as FBA Mtb inh 170*, FadD28 binding 0, Mtb hypoxia inh 2 and GDH-TPI inh 23.
For COc1ccccc1C(=O)N/N=C/C(C)=C/c1ccccc1 the results were BioA inh 3, FBA Mtb inh -5, FadD28 binding -3 and GDH-TPI inh 32*.
COc1ccccc1-c1cc(C(F)(F)F)nc(NCc2ccco2)n1 was read as BioA inh -1, FBA Mtb inh 5, FadD28 binding 1, Mtb hypoxia inh 0 and GDH-TPI inh 15.
Screening c1ccc2sc(-c3ccc4c(c3)OCO4)nc2c1 returned BioA inh -1, FBA Mtb inh 130*, FadD28 binding -3, Mtb hypoxia inh 0 and GDH-TPI inh 18.
O=C(O)C1Nc2ccc(Br)cc2C2C=CCC12 (stereo not drawn) was read as BioA inh 3, FBA Mtb inh -2, FadD28 binding 27*, Mtb hypoxia inh 13 and GDH-TPI inh -3.
CCOc1ccc(-c2cnc3cccnn23)cc1 was read as BioA inh 0, FBA Mtb inh 9, FadD28 binding -3 and GDH-TPI inh 16.
For N#Cc1c(OCC(=O)c2ccccc2)nc2c(c1-c1ccco1)CCc1ccccc1-2 the results were BioA inh 3, FBA Mtb inh 12, FadD28 binding -4, Mtb hypoxia inh 1 and GDH-TPI inh 3.
`C[C@H](CO)N1C[C@H](C)[C@H](CN(C)Cc2ccccc2)OCCCC[C@H](C)Oc2ccc(NC(=O)Nc3cccc4ccccc34)cc2C1=O` gave BioA inh 4.
For Cc1ccc2nc3c(cc(C(=O)NCc4ccccc4)c(=N)n3CCCn3ccnc3)c(=O)n2c1 the results were BioA inh -2, FBA Mtb inh 131*, FadD28 binding -1, Mtb hypoxia inh 12 and GDH-TPI inh 11.
For O=[N+]([O-])c1cc(-c2ccc(/C=N/c3nc4ccccn4c3-c3ccco3)o2)ccc1Cl the results were BioA inh 2, FBA Mtb inh -1, FadD28 binding -1 and GDH-TPI inh 37*.
O=C(NN=Cc1c[nH]c2ccccc12)c1ccc(O)cc1 was read as Mtb hypoxia inh 5.
`COc1cccc(NS(=O)(=O)c2ccc3c(c2)C2C=CCC2C(c2ccc(C(=O)O)cc2)N3)c1` (stereo not drawn) gave FBA Mtb inh -3, FadD28 binding 22*, Mtb hypoxia inh 10 and GDH-TPI inh 8.
Screening Cc1nc2c(c(=O)n1CCC1=CCCCC1)c1nc3ccccc3nc1n2N=Cc1ccccc1 returned Mtb hypoxia inh 10.
`CC(CC(=O)Nc1cccc(Cl)c1C)=NNC(=O)C(=O)NCC(C)C` gave Mtb hypoxia inh 6.
Screening Cc1ccc(C(=O)N2CCN(c3cccc(Cl)c3)CC2)cc1C returned BioA inh 1, FBA Mtb inh 3, FadD28 binding -3, Mtb hypoxia inh 13 and GDH-TPI inh 31*.
For C[C@@H]1CN([C@@H](C)CO)C(=O)Cc2cc(NC(=O)Nc3ccc4c(c3)OCO4)ccc2O[C@H]1CN(C)CC1CC1 the results were BioA inh -2.
For O=C(O)CCn1c(CO)nc2ccccc21 the results were FBA Mtb inh 1, FadD28 binding -3, Mtb hypoxia inh 7 and GDH-TPI inh 5.
Screening CCN(CC)c1nc(N)c2c(N)nc3c(c2c1C#N)CC(c1ccccc1)O3 (stereo not drawn) returned BioA inh 0, FBA Mtb inh 15, FadD28 binding 2, Mtb hypoxia inh 3 and GDH-TPI inh 9.
CCN(CC(=O)NCc1ccc(Cl)cc1)C(=O)/C=C/c1cc(OC)c(OC)c(OC)c1 was read as BioA inh 1, FBA Mtb inh 16, FadD28 binding -4, Mtb hypoxia inh 0 and GDH-TPI inh 12.
Screening CCN(/N=C/C=C/c1ccccc1)c1cc(=O)n(C)c(=O)[nH]1 returned FBA Mtb inh -2, FadD28 binding -1 and GDH-TPI inh 70*.
Screening COc1cc(OC)c(C(=O)/C=C/c2ccc(OCc3ccccc3)c(OC)c2)c(OC)c1 returned BioA inh 0, FBA Mtb inh 0, FadD28 binding -3, Mtb hypoxia inh 11 and GDH-TPI inh 17.
Cc1c(C)c2c(OCC(=O)NC3CC3)cc3c(c2oc1=O)CCC(C)(C)O3 was read as BioA inh 7, FBA Mtb inh active, FadD28 binding -1 and GDH-TPI inh 13.
CC(=O)c1ccc(NC(=O)c2cnn3ccccc23)cc1 was read as BioA inh 4, FBA Mtb inh 2, FadD28 binding -2, Mtb hypoxia inh 6 and GDH-TPI inh 36*.
`CN(/N=C/c1ccncc1)c1cnc2ccccc2n1` gave FBA Mtb inh -5, FadD28 binding -1 and GDH-TPI inh 33*.
Screening O=C(CSc1nc2ccccc2c(=O)[nH]1)Nc1ccc(N2CCOCC2)cc1 returned BioA inh 1, FBA Mtb inh 3, FadD28 binding -2, Mtb hypoxia inh -5 and GDH-TPI inh -8.
For Cc1cc(/C=C2\C(=O)NN(c3ccccc3)C2=O)c(C)n1-c1ccccc1O the results were BioA inh 0, FBA Mtb inh -3, FadD28 binding -1, Mtb hypoxia inh 8 and GDH-TPI inh 34*.
`COc1ccc(C(=O)N/N=C/c2ccc(OC)c(COc3ccccc3)c2)cc1` gave BioA inh -2, FBA Mtb inh 4, FadD28 binding -2 and GDH-TPI inh 37*.
Screening Cc1ccnc(NC(=O)CCC(=O)N(CC(=O)NC2CCCCC2)Cc2ccccc2)c1 returned FBA Mtb inh 5, FadD28 binding -2, Mtb hypoxia inh 7 and GDH-TPI inh 4.
`COc1ccc(C(=O)/C=C/N(C)C)cc1OC` gave BioA inh 14, FBA Mtb inh 0, FadD28 binding -5 and GDH-TPI inh 34*.
CCSc1nc(N)c(C#N)c(-c2ccco2)c1C#N was read as BioA inh -2, FBA Mtb inh 3, FadD28 binding -12, Mtb hypoxia inh -14 and GDH-TPI inh 6.

Bioassay records as filed in PubChem BioAssay.
